According to article PMC7862700, “An all-to-all approach to the identification of sequence-specific readers for epigenetic DNA modifications on cytosine”:

Columns and labels:
Assay in all cases: DAPPL (digital affinity profiling via proximity ligation, sequencing); 10 mM Tris-HCl pH 7.5, 50 mM NaCl, 1 mM DTT, 4% glycerol, room temperature, 30 min; GST-TFs on glutathione beads, 16-mer random dsDNA library, 0.1% formaldehyde crosslink after washing; high values mean tight binding
FEV = target: T1, FEV (Homo sapiens, UniProt Q99581 1-238); conditions: protein: recombinant; tags: N-terminal GST; dsDNA, one strand shown
T1 sequence: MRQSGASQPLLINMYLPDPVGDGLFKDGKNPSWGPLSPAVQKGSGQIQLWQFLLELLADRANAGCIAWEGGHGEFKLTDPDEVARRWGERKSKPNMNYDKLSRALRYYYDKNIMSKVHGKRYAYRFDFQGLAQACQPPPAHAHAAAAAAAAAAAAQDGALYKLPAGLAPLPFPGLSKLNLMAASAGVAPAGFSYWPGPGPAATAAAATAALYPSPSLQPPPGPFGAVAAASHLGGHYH
Outline: (§1)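 Each value of binding signal is a hexamer's read frequency for a factor divided by the same hexamer's frequency in the tag-only sample. Barcoded, bead-captured GST fusions of human transcription factors made in yeast were pooled with that sample and incubated with 200 nmole of a random double-stranded 16-mer DNA library in Tris/NaCl/DTT/glycerol buffer at room temperature for 30 min. Washing, 0.1% formaldehyde crosslinking, proximity ligation, PCR and Illumina NextSeq500 sequencing followed.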

ETV5 = ETV5 (Homo sapiens, UniProt P41161 1-510); conditions: protein: recombinant; tags: N-terminal GST; dsDNA, one strand shown
ETV5, sequence (P41161 whole entry): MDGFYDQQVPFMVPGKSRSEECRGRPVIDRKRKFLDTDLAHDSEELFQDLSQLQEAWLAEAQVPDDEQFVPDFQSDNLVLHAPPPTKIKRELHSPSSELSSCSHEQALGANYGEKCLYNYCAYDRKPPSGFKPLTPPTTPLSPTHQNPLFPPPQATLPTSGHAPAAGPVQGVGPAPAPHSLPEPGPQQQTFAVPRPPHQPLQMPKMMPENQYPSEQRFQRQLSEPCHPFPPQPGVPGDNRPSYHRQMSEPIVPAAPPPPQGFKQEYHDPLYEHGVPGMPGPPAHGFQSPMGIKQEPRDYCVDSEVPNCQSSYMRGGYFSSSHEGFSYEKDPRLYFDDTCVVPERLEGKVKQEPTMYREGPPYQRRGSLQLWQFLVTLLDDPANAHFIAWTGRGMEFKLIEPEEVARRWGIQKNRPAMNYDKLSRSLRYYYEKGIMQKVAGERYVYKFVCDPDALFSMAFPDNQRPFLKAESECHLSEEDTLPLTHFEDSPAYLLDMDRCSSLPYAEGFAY
Outline: as §1

HSF1 = HSF1 (Homo sapiens, UniProt Q00613 1-529); conditions: protein: recombinant; tags: N-terminal GST; chain copies: 3; dsDNA, one strand shown
HSF1, sequence (Q00613 whole entry): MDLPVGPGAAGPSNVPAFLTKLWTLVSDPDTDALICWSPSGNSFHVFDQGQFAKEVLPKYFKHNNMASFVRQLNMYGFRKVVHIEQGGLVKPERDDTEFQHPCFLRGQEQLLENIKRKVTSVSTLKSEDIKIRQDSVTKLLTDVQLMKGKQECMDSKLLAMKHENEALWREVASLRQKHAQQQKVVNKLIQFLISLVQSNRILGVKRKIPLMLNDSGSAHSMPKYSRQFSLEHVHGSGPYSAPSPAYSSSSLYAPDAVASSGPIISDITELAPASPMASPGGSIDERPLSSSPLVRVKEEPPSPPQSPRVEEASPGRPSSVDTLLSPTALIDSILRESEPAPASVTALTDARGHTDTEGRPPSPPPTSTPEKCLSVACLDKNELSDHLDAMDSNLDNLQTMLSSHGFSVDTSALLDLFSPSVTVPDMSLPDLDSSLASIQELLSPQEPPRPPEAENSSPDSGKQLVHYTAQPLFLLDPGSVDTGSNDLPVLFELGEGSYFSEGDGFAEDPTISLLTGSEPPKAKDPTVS
Outline: as §1

SPIC = target: T2, SPIC (Homo sapiens, UniProt Q8N5J4 1-248); conditions: protein: recombinant; tags: N-terminal GST; dsDNA, one strand shown
T2 sequence: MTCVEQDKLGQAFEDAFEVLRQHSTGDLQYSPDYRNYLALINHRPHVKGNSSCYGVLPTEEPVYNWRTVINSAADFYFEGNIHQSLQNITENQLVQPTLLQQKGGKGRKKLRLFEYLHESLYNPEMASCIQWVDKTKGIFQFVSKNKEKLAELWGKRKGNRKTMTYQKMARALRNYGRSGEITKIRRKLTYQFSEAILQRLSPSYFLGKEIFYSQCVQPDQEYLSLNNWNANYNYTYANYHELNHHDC
Outline: as §1

ELF4 = ELF4 (Homo sapiens, UniProt Q99607 1-663); conditions: protein: recombinant; tags: N-terminal GST; dsDNA, one strand shown
ELF4, sequence (Q99607 whole entry): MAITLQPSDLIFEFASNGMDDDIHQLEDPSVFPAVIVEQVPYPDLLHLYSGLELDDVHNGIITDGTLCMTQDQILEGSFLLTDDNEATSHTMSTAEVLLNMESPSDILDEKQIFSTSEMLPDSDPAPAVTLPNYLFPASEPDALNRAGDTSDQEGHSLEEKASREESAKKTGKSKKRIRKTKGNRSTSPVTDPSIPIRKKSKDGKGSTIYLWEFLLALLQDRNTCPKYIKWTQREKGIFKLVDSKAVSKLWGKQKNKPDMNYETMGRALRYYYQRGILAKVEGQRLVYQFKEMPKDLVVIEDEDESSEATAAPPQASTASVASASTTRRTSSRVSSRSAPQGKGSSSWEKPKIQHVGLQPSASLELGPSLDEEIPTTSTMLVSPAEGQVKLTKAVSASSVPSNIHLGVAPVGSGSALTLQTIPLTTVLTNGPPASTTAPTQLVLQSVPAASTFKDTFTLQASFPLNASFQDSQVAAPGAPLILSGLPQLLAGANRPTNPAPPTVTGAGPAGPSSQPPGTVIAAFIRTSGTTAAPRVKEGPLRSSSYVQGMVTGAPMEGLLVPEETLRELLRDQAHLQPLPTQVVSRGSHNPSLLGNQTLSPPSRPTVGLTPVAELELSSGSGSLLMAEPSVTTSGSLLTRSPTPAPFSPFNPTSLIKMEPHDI
Outline: as §1

ELK4 = target: T3, ELK4 (Homo sapiens, UniProt P28324-2 1-405); conditions: protein: recombinant; tags: N-terminal GST; dsDNA, one strand shown
T3 sequence: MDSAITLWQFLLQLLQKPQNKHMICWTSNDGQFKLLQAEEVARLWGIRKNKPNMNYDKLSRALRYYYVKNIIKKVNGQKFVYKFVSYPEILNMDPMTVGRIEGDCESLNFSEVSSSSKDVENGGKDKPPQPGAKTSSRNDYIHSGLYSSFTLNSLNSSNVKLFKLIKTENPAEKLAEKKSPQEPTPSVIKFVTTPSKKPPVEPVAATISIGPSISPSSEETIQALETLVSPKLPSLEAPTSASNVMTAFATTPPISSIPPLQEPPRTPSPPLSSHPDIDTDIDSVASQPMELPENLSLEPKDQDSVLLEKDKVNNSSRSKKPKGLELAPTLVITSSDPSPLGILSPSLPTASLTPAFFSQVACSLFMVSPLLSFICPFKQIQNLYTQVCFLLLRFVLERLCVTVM
Outline: as §1

ETV2 = target: T4, ETV2 (Homo sapiens, UniProt O00321 1-342); conditions: protein: recombinant; tags: N-terminal GST; dsDNA, one strand shown
T4 sequence: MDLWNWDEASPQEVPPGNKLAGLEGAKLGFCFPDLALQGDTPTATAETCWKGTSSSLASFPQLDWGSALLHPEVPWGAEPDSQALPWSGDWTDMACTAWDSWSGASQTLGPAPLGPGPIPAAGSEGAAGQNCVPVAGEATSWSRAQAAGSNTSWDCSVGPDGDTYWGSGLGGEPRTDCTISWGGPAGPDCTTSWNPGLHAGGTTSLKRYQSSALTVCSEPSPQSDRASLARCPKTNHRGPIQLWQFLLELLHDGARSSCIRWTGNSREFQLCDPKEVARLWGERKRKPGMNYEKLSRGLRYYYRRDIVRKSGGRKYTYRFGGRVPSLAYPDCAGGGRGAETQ
Outline: as §1

ELF3 = target: T5, ELF3 (Homo sapiens, UniProt P78545 1-371); conditions: protein: recombinant; tags: N-terminal GST; dsDNA, one strand shown
T5 sequence: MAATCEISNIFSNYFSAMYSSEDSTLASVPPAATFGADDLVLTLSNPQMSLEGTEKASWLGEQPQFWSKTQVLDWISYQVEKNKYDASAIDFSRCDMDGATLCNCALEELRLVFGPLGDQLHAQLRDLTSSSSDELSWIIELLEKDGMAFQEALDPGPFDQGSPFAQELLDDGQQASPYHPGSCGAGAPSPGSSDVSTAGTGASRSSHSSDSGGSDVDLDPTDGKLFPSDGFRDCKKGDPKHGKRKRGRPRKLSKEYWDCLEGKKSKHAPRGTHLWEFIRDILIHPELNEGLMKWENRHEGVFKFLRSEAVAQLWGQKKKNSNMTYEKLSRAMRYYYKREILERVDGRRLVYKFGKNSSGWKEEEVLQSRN
Outline: as §1

CRX = CRX (Homo sapiens, UniProt O43186 1-299); conditions: protein: recombinant; tags: N-terminal GST; dsDNA, one strand shown
CRX, sequence (O43186 whole entry): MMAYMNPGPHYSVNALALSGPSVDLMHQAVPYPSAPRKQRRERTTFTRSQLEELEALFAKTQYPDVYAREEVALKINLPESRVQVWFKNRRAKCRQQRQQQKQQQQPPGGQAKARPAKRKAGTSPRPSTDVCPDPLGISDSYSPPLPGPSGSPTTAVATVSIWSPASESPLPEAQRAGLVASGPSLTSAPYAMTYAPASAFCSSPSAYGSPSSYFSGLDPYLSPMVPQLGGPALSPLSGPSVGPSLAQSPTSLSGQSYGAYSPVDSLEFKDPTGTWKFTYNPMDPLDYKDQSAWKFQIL
Outline: as §1

ETV1 = ETV1 (Homo sapiens, UniProt P50549 1-477); conditions: protein: recombinant; tags: N-terminal GST; dsDNA, one strand shown
ETV1, sequence (P50549 whole entry): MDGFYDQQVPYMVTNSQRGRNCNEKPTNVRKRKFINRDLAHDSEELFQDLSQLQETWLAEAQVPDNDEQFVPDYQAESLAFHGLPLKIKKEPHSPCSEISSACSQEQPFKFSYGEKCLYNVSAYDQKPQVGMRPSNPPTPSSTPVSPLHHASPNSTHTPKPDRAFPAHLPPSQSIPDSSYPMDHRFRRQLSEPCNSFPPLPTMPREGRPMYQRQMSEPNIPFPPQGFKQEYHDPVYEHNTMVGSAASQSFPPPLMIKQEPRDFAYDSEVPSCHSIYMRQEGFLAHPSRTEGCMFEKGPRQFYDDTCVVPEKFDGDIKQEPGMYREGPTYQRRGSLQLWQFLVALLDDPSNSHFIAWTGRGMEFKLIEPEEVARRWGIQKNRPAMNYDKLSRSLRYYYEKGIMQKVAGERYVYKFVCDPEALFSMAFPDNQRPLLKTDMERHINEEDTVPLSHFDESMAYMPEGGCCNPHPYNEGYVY
Outline: as §1

ERF = target: T6, ERF (Homo sapiens, UniProt P50548 1-548); conditions: protein: recombinant; tags: N-terminal GST; dsDNA, one strand shown
T6 sequence: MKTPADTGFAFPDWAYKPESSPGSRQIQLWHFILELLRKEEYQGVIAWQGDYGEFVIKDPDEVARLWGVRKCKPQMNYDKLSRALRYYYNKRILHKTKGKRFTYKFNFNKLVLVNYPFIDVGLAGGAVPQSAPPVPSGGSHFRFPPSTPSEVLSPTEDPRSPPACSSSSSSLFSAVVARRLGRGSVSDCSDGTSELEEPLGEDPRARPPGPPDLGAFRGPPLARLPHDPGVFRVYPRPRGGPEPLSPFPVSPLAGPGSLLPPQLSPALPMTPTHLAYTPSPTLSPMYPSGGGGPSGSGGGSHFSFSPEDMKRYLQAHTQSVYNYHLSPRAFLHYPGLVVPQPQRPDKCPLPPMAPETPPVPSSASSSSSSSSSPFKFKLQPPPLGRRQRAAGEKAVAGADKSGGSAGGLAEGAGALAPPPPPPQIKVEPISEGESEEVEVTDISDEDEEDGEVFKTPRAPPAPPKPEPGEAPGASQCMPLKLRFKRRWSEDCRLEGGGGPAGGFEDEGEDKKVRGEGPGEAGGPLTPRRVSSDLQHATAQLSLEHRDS
Outline: as §1

ETV3L = target: T7, ETV3L (Homo sapiens, UniProt Q6ZN32 1-361); conditions: protein: recombinant; tags: N-terminal GST; dsDNA, one strand shown
T7 sequence: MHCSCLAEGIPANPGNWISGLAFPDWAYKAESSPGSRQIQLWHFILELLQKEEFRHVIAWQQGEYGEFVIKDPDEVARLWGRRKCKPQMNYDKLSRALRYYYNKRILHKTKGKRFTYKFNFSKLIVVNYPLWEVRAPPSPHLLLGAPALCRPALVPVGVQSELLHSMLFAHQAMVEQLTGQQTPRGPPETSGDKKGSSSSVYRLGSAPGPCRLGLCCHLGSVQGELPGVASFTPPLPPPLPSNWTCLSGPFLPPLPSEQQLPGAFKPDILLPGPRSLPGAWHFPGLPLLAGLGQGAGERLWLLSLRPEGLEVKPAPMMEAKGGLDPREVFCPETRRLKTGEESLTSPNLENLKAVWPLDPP
Outline: as §1

ETS2 = target: T8, ETS2 (Homo sapiens, UniProt P15036 1-469); conditions: protein: recombinant; tags: N-terminal GST; dsDNA, one strand shown
T8 sequence: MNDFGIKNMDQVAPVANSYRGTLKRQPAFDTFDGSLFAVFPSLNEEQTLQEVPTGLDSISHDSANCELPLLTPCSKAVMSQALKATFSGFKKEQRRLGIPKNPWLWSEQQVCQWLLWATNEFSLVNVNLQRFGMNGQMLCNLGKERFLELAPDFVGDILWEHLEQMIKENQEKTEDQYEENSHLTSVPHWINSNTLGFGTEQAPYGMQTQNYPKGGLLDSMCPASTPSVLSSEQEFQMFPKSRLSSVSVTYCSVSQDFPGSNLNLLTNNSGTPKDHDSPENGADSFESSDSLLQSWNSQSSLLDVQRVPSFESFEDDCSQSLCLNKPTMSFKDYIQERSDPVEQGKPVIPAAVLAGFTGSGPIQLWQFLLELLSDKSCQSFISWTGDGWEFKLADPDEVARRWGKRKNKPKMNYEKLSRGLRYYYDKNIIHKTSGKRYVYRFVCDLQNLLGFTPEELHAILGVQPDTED
Outline: as §1

SPDEF = target: T9, SPDEF (Homo sapiens, UniProt O95238 1-335); conditions: protein: recombinant; tags: N-terminal GST; dsDNA, one strand shown
T9 sequence: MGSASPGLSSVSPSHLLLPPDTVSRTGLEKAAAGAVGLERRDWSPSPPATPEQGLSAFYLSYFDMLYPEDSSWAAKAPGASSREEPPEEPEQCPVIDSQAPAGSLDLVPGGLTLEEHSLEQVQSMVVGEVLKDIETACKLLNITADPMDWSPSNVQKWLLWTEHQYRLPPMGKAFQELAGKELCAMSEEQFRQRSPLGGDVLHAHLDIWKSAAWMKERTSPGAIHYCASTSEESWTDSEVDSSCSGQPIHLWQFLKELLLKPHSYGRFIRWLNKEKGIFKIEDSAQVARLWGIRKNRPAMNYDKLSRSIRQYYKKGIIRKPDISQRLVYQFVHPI
Outline: as §1

ETV7 = target: T10, ETV7 (Homo sapiens, UniProt Q9Y603 1-341); conditions: protein: recombinant; tags: N-terminal GST; dsDNA, one strand shown
T10 sequence: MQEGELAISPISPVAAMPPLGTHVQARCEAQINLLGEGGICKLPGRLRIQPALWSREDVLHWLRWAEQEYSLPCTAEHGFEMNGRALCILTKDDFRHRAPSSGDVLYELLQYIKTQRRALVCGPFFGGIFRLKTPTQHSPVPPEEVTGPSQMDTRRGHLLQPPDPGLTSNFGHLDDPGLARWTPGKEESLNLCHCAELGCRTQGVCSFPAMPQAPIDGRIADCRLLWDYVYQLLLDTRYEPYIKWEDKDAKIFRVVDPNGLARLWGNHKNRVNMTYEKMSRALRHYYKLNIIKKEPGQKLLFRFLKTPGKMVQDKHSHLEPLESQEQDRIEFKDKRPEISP
Outline: as §1

ELF5 = target: T11, ELF5 (Homo sapiens, UniProt Q9UKW6-2 1-255); conditions: protein: recombinant; tags: N-terminal GST; dsDNA, one strand shown
T11 sequence: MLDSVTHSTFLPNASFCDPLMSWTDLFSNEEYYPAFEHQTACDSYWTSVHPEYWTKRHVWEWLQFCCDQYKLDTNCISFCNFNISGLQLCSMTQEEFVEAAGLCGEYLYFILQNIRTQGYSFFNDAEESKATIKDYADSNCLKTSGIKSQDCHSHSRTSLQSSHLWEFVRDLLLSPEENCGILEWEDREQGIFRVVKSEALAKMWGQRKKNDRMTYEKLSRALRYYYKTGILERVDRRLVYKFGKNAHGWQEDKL
Outline: as §1

ETV3 = target: T12, ETV3 (Homo sapiens, UniProt P41162-2 1-143); conditions: protein: recombinant; tags: N-terminal GST; dsDNA, one strand shown
T12 sequence: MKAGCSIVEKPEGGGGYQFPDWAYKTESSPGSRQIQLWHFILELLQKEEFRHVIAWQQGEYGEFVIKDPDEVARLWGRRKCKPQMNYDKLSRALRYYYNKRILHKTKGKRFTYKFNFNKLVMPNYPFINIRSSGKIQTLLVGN
Outline: as §1

ETV6 = ETV6 (Homo sapiens, UniProt P41212 1-452); conditions: protein: recombinant; tags: N-terminal GST; dsDNA, one strand shown
ETV6, sequence (P41212 whole entry): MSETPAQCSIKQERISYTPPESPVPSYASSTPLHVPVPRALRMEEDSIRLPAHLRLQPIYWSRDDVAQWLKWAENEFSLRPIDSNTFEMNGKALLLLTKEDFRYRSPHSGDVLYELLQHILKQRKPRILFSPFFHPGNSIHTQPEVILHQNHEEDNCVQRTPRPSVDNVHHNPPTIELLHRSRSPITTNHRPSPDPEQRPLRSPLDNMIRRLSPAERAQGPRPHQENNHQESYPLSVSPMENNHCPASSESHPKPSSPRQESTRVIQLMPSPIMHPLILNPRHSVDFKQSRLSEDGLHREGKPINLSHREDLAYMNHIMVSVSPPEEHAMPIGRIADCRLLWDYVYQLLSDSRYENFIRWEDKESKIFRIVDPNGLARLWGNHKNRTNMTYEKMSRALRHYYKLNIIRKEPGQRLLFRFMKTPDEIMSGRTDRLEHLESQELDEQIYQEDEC
Outline: as §1

Sequence	binding signal (FEV)	binding signal (ETV5)	binding signal (HSF1)	binding signal (SPIC)	binding signal (ELF4)	binding signal (ELK4)	binding signal (ETV2)	binding signal (ELF3)	binding signal (CRX)	binding signal (ETV1)	binding signal (ERF)	binding signal (ETV3L)	binding signal (ETS2)	binding signal (SPDEF)	binding signal (ETV7)	binding signal (ELF5)	binding signal (ETV3)	binding signal (ETV6)
ATTAAG	1.02 fold enrichment (6-mer frequency, TF over GST control)	1.01 fold enrichment (6-mer frequency, TF over GST control)	2 fold enrichment (6-mer frequency, TF over GST control)	1.04 fold enrichment (6-mer frequency, TF over GST control)	1.06 fold enrichment (6-mer frequency, TF over GST control)	1.04 fold enrichment (6-mer frequency, TF over GST control)	1.03 fold enrichment (6-mer frequency, TF over GST control)	1.14 fold enrichment (6-mer frequency, TF over GST control)	3.35 fold enrichment (6-mer frequency, TF over GST control)	1.03 fold enrichment (6-mer frequency, TF over GST control)	1.16 fold enrichment (6-mer frequency, TF over GST control)	1.09 fold enrichment (6-mer frequency, TF over GST control)	1.01 fold enrichment (6-mer frequency, TF over GST control)	1.13 fold enrichment (6-mer frequency, TF over GST control)	1.12 fold enrichment (6-mer frequency, TF over GST control)	1.02 fold enrichment (6-mer frequency, TF over GST control)	1.04 fold enrichment (6-mer frequency, TF over GST control)	1.11 fold enrichment (6-mer frequency, TF over GST control)
TTCCTC	2.13 fold enrichment (6-mer frequency, TF over GST control)	2.47 fold enrichment (6-mer frequency, TF over GST control)	1.61 fold enrichment (6-mer frequency, TF over GST control)	2.72 fold enrichment (6-mer frequency, TF over GST control)	2.16 fold enrichment (6-mer frequency, TF over GST control)	2.1 fold enrichment (6-mer frequency, TF over GST control)	2.39 fold enrichment (6-mer frequency, TF over GST control)	2.06 fold enrichment (6-mer frequency, TF over GST control)	1.43 fold enrichment (6-mer frequency, TF over GST control)	2.27 fold enrichment (6-mer frequency, TF over GST control)	2.13 fold enrichment (6-mer frequency, TF over GST control)	2.21 fold enrichment (6-mer frequency, TF over GST control)	2.22 fold enrichment (6-mer frequency, TF over GST control)	1.96 fold enrichment (6-mer frequency, TF over GST control)	1.96 fold enrichment (6-mer frequency, TF over GST control)	3.84 fold enrichment (6-mer frequency, TF over GST control)	2.38 fold enrichment (6-mer frequency, TF over GST control)	2.48 fold enrichment (6-mer frequency, TF over GST control)
